The source of these data is PubChem BioAssay (NCI).

The panel holds about 83,000 compounds, 20% with a hit somewhere; the sample as a whole holds those more often.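 Treatment: one concentration, 48 hours, 96-well format. Scoring: percent growth, with anything below 10 considered active.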 Values without a mark were called inactive. Active and inactive are the calls of the source.

The experiment has as its system HL-60(TB) leukemia. The experiment can be described thus: NCI-60 one-dose screen, 48 h (100 = growth as untreated, 0 = no growth, -100 = all killed). Conditions: 10 µM unless noted.
Turning to `O=[N+]([O-])c1ccccc1C(O)Cc1ccc2ccccc2n1` (stereo unspecified), the growth was 107%.
With `CC(C)/C=C/CC[C@](C)(O)[C@H]1CC[C@]2(C)[C@@H]1CC[C@@H]1[C@@]3(C)C/C(=C/c4cccc(C(F)(F)F)c4)C(=O)C(C)(C)[C@@H]3CC[C@]12C` the figure was 92.9%; with `Nc1nc(N)c(-c2ccc(Cl)c(Cl)c2)c(CBr)n1`, 59.5%.
The result for `COc1c(OCCCN2CCOCC2)ccc2c3n(c(=NC(=O)c4cnc(N)nc4)nc12)CCN3` reads 11.3%; that for `N#CN1CC[C@H](C(=O)Nc2cc3cc(C(N)=O)ccc3cn2)C1`, -37.1% (active).
For the molecule `COc1ccccc1C(=O)O/N=C(\N)Cc1cccc2ccccc12`, the growth is 96.3%.
As for `CCOC(=O)c1cc2c(n1Cc1cc(OC)cc(OC)c1)-c1oncc1CCC2`, the growth is 5.41% (active).
With `CCn1cc(C(=O)O)c(=O)c2cnc(N3CCCC3)nc21` the figure was 75.9%; with `COC(CC(F)F)c1cn(S(=O)(=O)c2ccc(C)cc2)c2ccccc12` (stereo unspecified), 8.92% (active).
As for `CC/C=C\C[C@H]1CC=C2C(=O)C=C[C@@H]2CC=CCCCC(=O)O[C@@H](CCCCC)CC=C2C(=O)C=C[C@@H]2CC=CCCCC(=O)O[C@@H](CCCCC)CC=C2C(=O)C=C[C@@H]2CC=CCCCC(=O)O[C@@H](CCCCC)CC=C2C(=O)C=C[C@@H]2CC=CCCCC(=O)O1`, the growth was -15.3% [7.9 µM] (active).
The result for `Nc1cnc(C(=O)NNc2nc3cc(F)ccc3n3cccc23)cn1` reads 12.1%.
As for `C=C[C@H]1C[C@@H]2C[C@@H]3[C@H]4C/C=C\C(=O)NCCCC5NC(=O)C(=C(O)/C=C/[C@@H]4CC(=O)[C@H]3[C@@H]2[C@H]1C)C5=O` (stereo partly specified), the growth was -76.5% (active).
The result for `O=c1c2ccccc2n2cnc3ccc(Cl)c1c32` reads 82.6%.
On to `CCCCCN1C=C/C(=C\C(=O)N(C)c2ccc(OC(F)(F)F)cc2)c2ccccc21`, for which the growth is 111%.
With `CC(C)C[C@@H](NC(=O)[C@@H](Cc1ccccc1)NC(=O)c1cnccn1)B1Oc2ccc(C[C@H](NC(=O)[C@H](Cc3ccc4c(c3)OB([C@@H](CC(C)C)NC(=O)[C@@H](Cc3ccccc3)NC(=O)c3cnccn3)O4)NC(=O)[C@@H](N)CC3CCC4OB([C@@H](CC(C)C)NC(=O)[C@@H](CC5CCCCC5)NC(=O)C5CNCCN5)OC4C3)C(=O)NCCCC[C@@H]3NC(=O)[C@@H](Cc4ccccc4)NC(=O)[C@H](CC(=O)O)NC(=O)CNC(=O)[C@H](CCCNC(=N)N)NC3=O)cc2O1` (stereo partly specified) the figure was -2.54% (active); with `COc1cc(/C=C/c2cc(/C=C/c3ccc(O)c(OC)c3)n(-c3ccccc3)c(=O)n2)ccc1O`, 70.9%.
With `S=C1NC2(c3ccccc3)CCC(=S)N2c2ccccc21` (stereo unspecified) the figure was 104%.
With `CCN(CCCOc1ccc2c(Nc3cc(CC(=O)Nc4cccc(F)c4)[nH]n3)ncnc2c1)CCOP(=O)(O)O` the figure was 34.9%; with `CCCCCCCCn1ccc2cc(NC(=O)Cn3cc(CN4CCN(CC)CC4)nn3)ccc21`, 63.9%; with `N/C(=N\C(N)=N\c1nc2ccccc2s1)c1ccncc1`, 35.2%.
For the molecule `COc1cccc(-c2cc(C(=O)Nc3ccc(/C=C/c4ccc(OC5CCN(C)CC5)cc4)cc3)ccc2OC)c1`, the growth is 9.98% (active).
As for `CCCCCCCC/C=C/CCCCCCCC1=NC(C)(C)CN1c1ccccc1`, the growth is 70%.
The result for `COc1cc(/C=C2\C(=O)Nc3cc(C)c(O)cc32)cc(OC)c1OC` reads 46.7%.
Consider `COc1ccc(-c2cc(-c3cc(OC)c(OC)c(OC)c3)c(C#N)c(N3CCOCC3)n2)cc1O`, for which the growth is -31.8% (active).
Regarding `N#CC1=C(NC=O)Oc2c(ccc3ccccc23)C1c1ccccc1` (stereo unspecified), the growth was 18.1%.
With `O=C(CNC1CCCCC1)Nc1ccc(-c2nc3ccccc3s2)cc1` the figure was 66.8%.
On to `COC(=O)c1ccc2oc(NC(=O)c3ccc(Nc4ccc([N+](=O)[O-])cc4C)c([N+](=O)[O-])c3)nc2c1`, for which the growth was 99.7%.
With `O=C1OC(c2ccc(-c3ccccc3)cc2)=C/C1=C/c1c2ccccc2cc2ccccc12` the figure was 51%; with `O=C(Nc1ccc(OCc2nnc(-c3ccc(Cl)cc3)o2)c(F)c1)Nc1ccc(Cl)c(C(F)(F)F)c1`, -18.5% (active); with `COc1ccc(/C=N/NC(=O)c2cnn3c2NC(c2ccccc2)C3)cc1OC` (stereo unspecified), 36.4%.
With `CCN(CC)Cc1cc(C=C2C(=O)NC(=S)NC2=O)cc(OC)c1O` the figure was 106%.
